Screening data (PubChem BioAssay)
Hits are enriched below; roughly 19% of the tested compounds scored in any of these assays.
HT1080 IDH1KD tx: HT-1080 IDH1 knockdown cell toxicity (counter line). HT-1080 IDH1 knockdown viability, ATP luminescence, 48 h. Potency, µM (doses to about 46.1 µM), inactives show at the top dose activity, negative = toxicity, usual class: cytotoxic. 360,000 tested, 2% active. AID 686971;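 note: potency is the fitted concentration of half-maximal effect; 0% = DMSO wells and -100% = cell-free medium wells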
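CellTiter-Glo luminescence after 48 h compound exposure at 37 degrees C of IDH1-knockdown HT-1080 cells in 5% FBS RPMI. %Activity scaled between DMSO wells and cell-free media wells, with curves fitted and assigned curve classes.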
TDP1 cell CPT: growth inhibition of DT40 Tdp1-/-;hTDP1 cells with camptothecin (screen for TDP1 inhibitors) | Potency, µM (top dose mostly 46.2 µM), for the others: top-dose activity change, negative = growth inhibition, actives largely listed as inhibitors | 420,000 tested, 12% active | chicken DT40 Tdp1-/-;hTDP1 cells + 20 nM CPT, ATP luminescence, 48 h; note: potency is the fitted concentration of half-maximal effect; nearly all actives have a fitted effect of over 55% in size
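Chicken DT40 Tdp1-/- cells stably complemented with human TDP1 were seeded at 400 cells/well in medium containing 20 nM camptothecin, exposed to pin-transferred compounds, and grown at 37 °C for at least 48 hr. Viability was read as ATP luminescence.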
TDP1 cell noCPT: qHTS for Inhibitors of human tyrosyl-DNA phosphodiesterase 1 (TDP1): qHTS in cells in absence of CPT; DT40 Tdp1-/- hTDP1 cells, no CPT, ATP luminescence, 48 h; Potency, µM (highest dose often 46.2 µM), without a hit: at the highest dose activity change, negative = growth inhibition, most hits filed as inhibitors; 420,000 tested, 15% active; AID 686978, 2013; note: potency is the fitted concentration of half-maximal effect; nearly all actives have a fitted effect of over 55% in size
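Luminescent ATP content (CellTiter-Glo) served as the growth readout. Knockout chicken DT40 cells expressing human TDP1 were exposed to compounds without camptothecin for a minimum 48 hr at 37 °C.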
HT1080NT lethal: kills 2HG-producing HT-1080-NT fibrosarcoma cells | HT-1080-NT fibrosarcoma viability, CellTiter-Glo ATP luminescence, 48 h | Potency, µM (doses to about 46.1 µM), for the others: at the highest dose activity, negative = less viability, most hits filed as cytotoxic | 360,000 tested, 1.6% active | AID 686970;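 note: NT is the 2HG producing partner of a matched IDH1 knockdown line; potency is the fitted concentration of half-maximal effect; 0% = DMSO-treated cells and -100% = media-only wells without cells; nearly all actives have a fitted effect of over 55% in size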
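Viability by CellTiter-Glo luminescence after 48 h compound exposure at 37C of HT-1080-NT cells (750/well, RPMI, 5% FBS). % activity scaled between DMSO wells and medium-only wells, then curve-fitted and categorized by curve class.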
IL-1B inflam inh: inflammasome signaling inhibition, IL-1 beta readout; AID 743279; activity change, % at 57.5 µM; 360,000 tested, 4.7% active; THP-1 LPS/ATP IL-1B secretion, AlphaLISA, 16 h; active compounds read low; in the data active = activity change below about -50%; inconclusive = mostly about -30% to -49%
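THP-1 cells pretreated 1 hr with compounds (up to 57.5 uM final), then stimulated with LPS (250 ng/mL final) plus ATP (1.25 mM final); secreted IL-1B measured by AlphaLISA after 16 hr, decreased signal indicating inhibition.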
Numbers without * were called inactive; i = inactive; ? = inconclusive; . = no result given; [ ] = another dose, or the depositor's remark. Unless noted, calls come from the whole dose curve; as a rule, active = well fitted curve in the direction sought with a large enough effect; inconclusive = small, poorly fitted or top-dose-only effect, or another doubt; inactive = no such curve, though single readings can be large; an effect the other way counts as inactive or inconclusive. Unless noted, % is set by controls: 0 for no effect and ±100 for the full control effect.

SMILES	HT1080 IDH1KD tx	TDP1 cell CPT	TDP1 cell noCPT	HT1080NT lethal	IL-1B inflam inh
COC(=O)[C@@H]1CCCN1Cc1ccc2c(c1)CN(Cc1coc3ccccc3c1=O)CCO2	.	13%[9.04 µM]	-2%	.	.
C[C@H]1CN([C@@H](C)CO)C(=O)CCCn2nncc2CO[C@@H]1CN(C)C(=O)c1ccccc1	4%	-7%	9%	3%	17
COc1ccc(NC(=S)N(CCCN2CCC(C)CC2)Cc2cccs2)cc1Cl	?	26µM*	18µM*	?	?
CC(=O)Nc1cccc(Oc2nc(NC(C)C)nc3cc(-c4ccccc4)sc23)c1	?	?	?	?	-63*
CN(C)C1=NC[C@H](Cc2ccccc2)N1CC1CCCCCC1	-26%	5.8µM*	15µM*	-11%	-12
COc1ccc(OC)c(NS(=O)(=O)c2c(C)nc3sccn3c2=O)c1	2%	-6%	?	-5%	13
CCNC(C(=O)c1c[nH]c2c(CC)cccc12)c1ccccc1 (stereo not given)	?	?	?	?	-57*
COc1ccc(S(=O)(=O)NCC2CCCN(Cc3cccnc3)C2)cc1 (stereo not given)	4%	-8%	-2%	3%	1
O=C(CCC(=O)c1ccccc1)NCc1ccccc1	4%	-6%	17%	-5%	13
COC(=O)c1ccccc1SC(CC(=O)c1ccccc1)c1ccc(F)cc1 (stereo not given)	?	18µM*	23µM*	?	?
CCOC(=O)C1CCCN(S(=O)(=O)c2ccc(S(N)(=O)=O)cc2)C1 (stereo not given)	-14%	-1%	?	-2%	-12
Clc1ccc(CN2CCC(c3nc4ccc(Cl)cc4[nH]3)CC2)cc1	-26%	16µM*	12µM*	-10%	-61*
CCCc1cc(NCCOCCO)n2c(nc3ccccc32)c1C#N	-7%	?	12µM*	-8%	5
CC1(C)N=C(N)N=C(N)N1c1cccc(C(=O)O)c1	-2%	-4%	-5%	13%	-3
CCOC(=O)c1c(C)[nH]c(C)c1S(=O)(=O)N(C)CC(=O)N1CCN(c2ccccc2OC)CC1	.	18µM*	?	.	.
Cc1ccc(N2CCN(C(=O)c3cnn(-c4ccc(F)cc4F)c3C3CCN(C(=O)OC(C)(C)C)CC3)CC2)c(C)c1	.	16µM*	23µM*	.	.
CCCNC(=O)C1CCN(c2ccc(S(=O)(=O)N3CCOCC3)cc2Cl)CC1	3%	15µM*	-30%	5%	0
COc1ccccc1NS(=O)(=O)c1cc(NC(=O)c2sc3cc(Cl)ccc3c2Cl)ccc1C	9%	?	?	23%	24
COc1ccc2[nH]cc(CCNC(=O)CS(=O)(=O)Cc3ccccc3)c2c1	19%	-1%	-2%	14%	-18
CN(CC(=O)NCCc1ccc(S(N)(=O)=O)cc1)CC(=O)Nc1ccccc1C(F)(F)F	23%	4%	1%	17%	17
O=[N+]([O-])c1cc(S(=O)(=O)N2CCCCC2)ccc1NCc1cccc(Cl)c1	?	-16%	29µM*	-1%	-18
Cc1cc(C)n(-c2nnc(NC(C)(C)C)nn2)n1	5%	5%	-13%	2%	17
O=c1c(CCc2ccccc2)nc2cnc(N3CCNCC3)nc2n1Cc1ccc(F)cc1	.	1µM*	?	.	.
CCSCCc1nnc(NC(=O)Nc2cccc(C(F)(F)F)c2)s1	?	4.1µM*	2.3µM*	?	-69*
COc1ccc(CN(C)CC2CCCN(CCc3ccc(F)cc3)C2)cc1OC (stereo not given)	-21%	16µM*	23µM*	?	?
